High-throughput results (PubChem)
FLuc counter: inhibits or activates purified firefly luciferase, miR-21 counter-screen; Potency, µM (titrated, usually from 57.5 µM), inactives show at the highest dose activity change, negative = inhibition, hits mostly inhibitors; 360,000 compounds, 6.9% hits; AID 588342; purified FLuc, Km substrates, luminescence inhibition;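 note: plate controls were vehicle for no effect and reference inhibitor for full effect; nearly all actives have a fitted effect of over 55% in size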
Target sequence (P08659 whole entry, looked up): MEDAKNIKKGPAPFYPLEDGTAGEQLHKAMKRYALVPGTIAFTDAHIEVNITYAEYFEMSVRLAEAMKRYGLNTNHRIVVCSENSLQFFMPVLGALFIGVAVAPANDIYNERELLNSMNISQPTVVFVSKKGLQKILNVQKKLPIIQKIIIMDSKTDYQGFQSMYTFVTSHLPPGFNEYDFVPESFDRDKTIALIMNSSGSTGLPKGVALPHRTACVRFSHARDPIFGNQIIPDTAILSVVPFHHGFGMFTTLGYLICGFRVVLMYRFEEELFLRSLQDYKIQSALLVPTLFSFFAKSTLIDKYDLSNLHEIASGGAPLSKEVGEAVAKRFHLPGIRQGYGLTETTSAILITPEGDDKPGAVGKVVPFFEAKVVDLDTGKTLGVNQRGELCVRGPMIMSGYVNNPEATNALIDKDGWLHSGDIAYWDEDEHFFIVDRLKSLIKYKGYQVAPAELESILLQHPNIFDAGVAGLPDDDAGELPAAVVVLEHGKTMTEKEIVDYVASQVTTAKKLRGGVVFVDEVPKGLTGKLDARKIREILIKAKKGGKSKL
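Purified P. pyralis luciferase (10nM final) with 10uM D-luciferin and 10uM ATP (Km levels) in 50mM Tris acetate pH 7.5, 10mM Mg acetate, 0.01% Tween-20, 0.05% BSA; qHTS 6-point titration, ~60 µM downward; luminescence read.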
ELG1 genotox: induces genotoxicity in HEK293T cells with luciferase-tagged ELG1 | Potency, µM (series often up to 46 µM), for inactives: top-dose activity change, positive = activation, usual class: activators | 330,000 compounds, 1.3% hits | HEK293T ELG1-luciferase reporter, luminescence, 16 h; note: % of control where 0% means no effect; nearly all actives have a fitted effect of over 60% in size
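Reporter readout depends on ELG1 protein level, which increases with genetic stress. After 16 hr compound exposure at 37 °C, luciferase activity was quantified using ONE-Glo.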
NPC1 prom act: NPC1 promoter activation. Huh7 NPC1 promoter luciferase reporter, 24 h. Potency, µM (top dose mostly 9.22 µM), for the others: at the top dose activation, actives largely listed as activators. 320,000 compounds, 2.4% hits; note: % of control where 0% means no effect; nearly all actives have a fitted effect of over 60% in size
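Stably transfected Huh7 (NPC1 promoter→luciferase), 1500 cells/well in Opti-MEM + 10% FBS, 2 h settle, then compound 24 h at 37 °C. Luminescence after 10 min with Amplite reagent.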
SMN2 splice enh: enhancers of SMN2 splice variant expression | HEK293 SMN2-luciferase splicing reporter, luminescence, 30-36 h | Potency, µM (highest dose often 46.1 µM), inactives show at the highest dose activity change, positive = activation, actives largely listed as activators | 210,000 compounds, 2.8% hits | AID 1458; note: % of control where 0% means no effect; nearly all actives have a fitted effect of over 55% in size
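qHTS luciferase splicing reporter: luminescence rises when SMN2 exon 7 is included in transfected HEK293 cells. Compound exposure lasted 30-36 h at 37C, with 4.5 mM final sodium butyrate as control, followed by a ONE-Glo read.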
Luc counter: counter-screen: inhibitors of Kinase-Glo firefly luciferase; Q27757; Kinase-Glo luciferase, ATP luminescence, 8 min; Potency, µM (top dose mostly 38.3 µM), without a hit: at the top dose activity change, negative = inhibition, hits mostly inhibitors; 200,000 compounds, 0.28% hits; note: % is set by controls: 0 for no effect and ±100 for the full control effect; nearly all actives have a fitted effect of over 60% in size
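Compound is pinned into ATP-containing buffer (10 uM ATP, imidazole pH 7.2, 7 mM MgCl2). Kinase-Glo luciferase reagent is then added. Light output is recorded following an 8-min room-temperature incubation.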
Rab9 promoter act: Rab9 promoter activation; Huh7 Rab9 promoter-luciferase reporter, luminescence, 24 h; Potency, µM (highest dose often 9.22 µM), for inactives: at the highest dose activation, negative = inhibition, hits mostly activators; 320,000 compounds, 2.8% hits; AID 485297; note: % of control where 0% means no effect; nearly all actives have a fitted effect of over 60% in size
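Luciferase signal after 10 min detection reagent at ambient indicates Rab9 promoter upregulation; stably transfected Huh7 cells were treated 24 h with compound in DMSO at 37 °C, 5% CO2.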
An asterisk follows results filed as active; ? = inconclusive; nt = no result shown; [ ] = remark or other dose. Shown are actives, neighbours in structure and some others; about 7.5% of the full set was active somewhere. Calls come from the whole dose curve; as a rule, active = well fitted curve in the direction sought with a large enough effect; inconclusive = small, poorly fitted or top-dose-only effect, or another doubt; inactive = no such curve, though single readings can be large; an effect the other way counts as inactive or inconclusive. Potency is the fitted concentration of half-maximal effect.

SMILES | FLuc counter | ELG1 genotox | NPC1 prom act | SMN2 splice enh | Luc counter | Rab9 promoter act
Cn1c(-c2ccccc2)cc2ccccc21 | ? | -1% | 0% | nt | nt | -4%
Cc1nnc2ccc(-c3ccc(NC(=O)Cc4cccs4)cc3)nn12 | -5% | ? | -5% | nt | nt | -2%
Clc1ccccc1-c1nc(-c2ccccc2)n[nH]1 | 6.7µM* | ? | 3.2µM* | ? | -9% | 2.8µM*
Cc1ccc(-c2nnc(Nc3ccccc3)o2)cc1 | 0.15µM* | 0.15µM* | ? | 0.4µM* | 13µM* | 0.13µM*
Cc1ccc(/C=N/n2c(C)nc3ccccc3c2=O)s1 | ? | 14% | ? | ? | 3% | 3.5µM*
Cc1cc2ccccc2n1CCNC(=O)c1cccs1 | 21µM* | ? | ? | -29% | -3% | ?
Cn1cccc1-c1nc2ccc(NC(=O)c3ccc([N+](=O)[O-])cc3)cc2[nH]1 | -2% | 9% | -3% | 12% | -1% | 4%
COc1ccc(CCNC(=O)C2CC(c3cccc([N+](=O)[O-])c3)=NO2)cc1 (centres undefined) | 15µM* | 18% | ? | ? | 10% | ?
COc1ccc(C(=O)NC(=S)Nc2ccccc2F)cc1 | 2.7µM* | ? | 1.8µM* | 13µM* | 2% | 1.4µM*
CCOC(=O)N/N=C/c1c(C)nn(-c2cccc(C(F)(F)F)c2)c1Cl | -4% | 0% | -24% | -66% | 4% | -25%
O=[N+]([O-])c1cccc(-c2ccc(C(=S)N3CCOCC3)o2)c1 | 3µM* | ? | 2.8µM* | 11µM* | -1% | 1.1µM*
O=C(CSC1=Nc2ccccc2C2=NC(Cc3ccccc3)C(=O)N12)Nc1ccccc1C(F)(F)F (centres undefined) | 2% | nt | nt | nt | nt | nt
COc1ccccc1NC(=O)C(C)OC(=O)CCCOc1ccccc1 (centres undefined) | 1% | 0% | 5% | nt | nt | 7%
COc1ccc(NC(=S)Nc2ccccn2)c(OC)c1 | ? | ? | ? | 11µM* | 6% | ?
Cc1ccc2nc(-c3ccc(Cl)c(NC(=O)c4ccc(Br)o4)c3)oc2c1 | ? | nt | nt | -8% | nt | nt
COc1ccc(-c2cn(CCO)c(-c3ccncc3)n2)cc1 | -2% | 4% | 0% | nt | nt | -1%
COCc1c(C(=O)Nc2nc(C)cs2)oc2ccccc12 | ? | -1% | -1% | 15% | -2% | 1%
COc1ccc(-n2nc3cc(C)c(NC(=O)c4ccc(-c5ccc(Cl)cc5)o4)cc3n2)cc1 | -16% | nt | nt | 2% | nt | nt
Cc1ccc(NC(=O)c2ccc3nc[nH]c3c2)c(O)c1 | 19µM* | ? | 3.2µM* | 13µM* | -4% | ?
Cc1ccc(C)c(N=Nc2nc3ccccc3n2C)c1 | 0.95µM* | ? | 3.2µM* | ? | ? | 2µM*
CN1c2ccccc2N(C)C1c1ccc2c(c1)OCO2 | 9% | 2% | -6% | -1% | 0% | -20%
Cc1ccc(-c2ccc(=O)n(Cc3cccc(Br)c3)n2)cc1 | -2% | 1% | 2% | nt | nt | -5%
O=C(N/N=C/C1CC2C=CC1C2)c1ccccc1O (centres undefined) | 21µM* | 1% | 0% | nt | nt | -9%
CC(C)Nc1ncnc2c1cnn2-c1ccc(Cl)cc1 | 0.54µM* | 0.37µM* | 0.28µM* | 1.3µM* | -3% | 0.32µM*
CCOC(=O)c1c(C)n(-c2ccccc2)c2ccc(OC(=O)c3ccc(OCC)c(OCC)c3)cc12 | 6% | nt | nt | -17% | nt | nt
CC(C)c1ccc(OCC(=O)Nc2ccncc2)cc1 | 5.4µM* | 3% | 4% | nt | nt | 0%
O=C(COc1ccc2ccccc2c1)Nc1ccncc1 | 9.5µM* | -2% | 2% | nt | 1% | -12%
CCCOc1ccc(CNC(=O)c2[nH]c3cc(OC)ccc3c2Sc2ccccc2)cc1 | 6% | nt | nt | nt | nt | nt
Cn1c(N/N=C/c2ccccc2)nc2sc3c(c2c1=O)CCC3 | 15µM* | 1% | 1% | -26% | -6% | -2%
N/C(=N\OC(=O)COc1ccccc1)c1ccccn1 | ? | ? | 19% | -9%[1.84 µM] | -5% | 23%
